The results in this text go back to PubChem BioAssay.

A number with no mark means an inactive call. For some of these results: Results with a measured potency or affinity are listed apart. Calls of active or inactive are those of the source. Unless noted, no rule for the calls is given here.

Assay [1] in a line: antimalarial activity against Dd2 strain (AID 2302;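 active = growth inhibition above 50% at the single 2 µM test dose, taken to imply half-maximal potency below 2 µM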;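 also: 0% = DMSO untreated growth and 100% = chloroquine plus artemisinin killed control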). To be noted: P. falciparum Dd2 in RBCs, LDH growth readout, 72 h; at 2 µM; hits give high values.
Assay [2] in a line: HepG2 cytotoxicity, primary screen, cytotoxicity control for P. falciparum antimalarial project, cell-based, ATP luminescence (AID 2303;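 active = inhibition above 50%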;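 also: 0% = DMSO wells and 100% = digitonin-killed cells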). To be noted: HepG2 viability, 24-48 h, at 10 µM, hits give high values.
For assay [3], the target named is L-lactate dehydrogenase (Plasmodium falciparum (isolate CDC / Honduras)) (UniProt Q27743). The assay can be described thus: PfLDH activity inhibition – cell lysate, 3D7 strain, counter-screen for P. falciparum growth inhibition project (AID 2304).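 Also: 0% = vehicle and 100% = reference inhibitor.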 To be noted: P. falciparum 3D7 crude extract, LDH APAD/NBT absorbance; at 2 µM; hits give high values. (The purpose of a counterscreen is to sort out artefacts and off-target activity.)

The nature of assay [4]: inhibition of 3D7 malaria parasite growth – strain 3D7 (AID 2306).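 Also: 0% = DMSO wells and 100% = chloroquine plus artemisinin control wells.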 To be noted: P. falciparum 3D7 erythrocytic growth, LDH absorbance, 72 h; at 2 µM; hits give high values.
The target in assay [5] is Calcium-dependent protein kinase 1 (Plasmodium falciparum (isolate 3D7)) (UniProt P62344). Description: PfCDPK1 kinase inhibitors, biochemical, TCAMS library (AID 1159585; cut-off not given, nearly all actives have IC50 up to about 0.98 µM;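 also: inhibitors leave more ATP so luminescence rises with inhibition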). To be noted: recombinant PfCDPK1, Kinase-Glo ATP depletion luminescence. (Kinase-Glo reads ATP consumption through a luciferase reaction.)
Assay [6] has as its target Plasmodium falciparum protein kinase 6 (PK6, PF3D7_1337100) (UniProt Q8IDW1). The assay can be described thus: PfPK6 kinase inhibitors, biochemical, TCAMS library (AID 1159586). To be noted: recombinant PfPK6, Kinase-Glo ATP depletion luminescence.
Assay [7] addresses Protein kinase 7 (PK7), Plasmodium falciparum 3D7 (PF3D7_0213400) (UniProt Q7YTF7). Description: inhibition of Plasmodium PK7 catalytic activity – biochemical, TCAMS antimalarial set, Kinase-Glo luminescence (AID 1159587). To be noted: recombinant PfPK7, Kinase-Glo ATP depletion luminescence.
The target in assay [8] is Calcium-dependent protein kinase 4 (Plasmodium falciparum (isolate 3D7)) (UniProt Q8IBS5). Description: PfCDPK4 kinase inhibitors, biochemical, TCAMS library (AID 1159588; cut-off not given, nearly all actives have IC50 up to about 0.91 µM). To be noted: recombinant PfCDPK4, Kinase-Glo ATP depletion luminescence.
Chain of Calcium-dependent protein kinase 4 (Plasmodium falciparum (isolate 3D7)) (Q8IBS5 whole entry, looked up): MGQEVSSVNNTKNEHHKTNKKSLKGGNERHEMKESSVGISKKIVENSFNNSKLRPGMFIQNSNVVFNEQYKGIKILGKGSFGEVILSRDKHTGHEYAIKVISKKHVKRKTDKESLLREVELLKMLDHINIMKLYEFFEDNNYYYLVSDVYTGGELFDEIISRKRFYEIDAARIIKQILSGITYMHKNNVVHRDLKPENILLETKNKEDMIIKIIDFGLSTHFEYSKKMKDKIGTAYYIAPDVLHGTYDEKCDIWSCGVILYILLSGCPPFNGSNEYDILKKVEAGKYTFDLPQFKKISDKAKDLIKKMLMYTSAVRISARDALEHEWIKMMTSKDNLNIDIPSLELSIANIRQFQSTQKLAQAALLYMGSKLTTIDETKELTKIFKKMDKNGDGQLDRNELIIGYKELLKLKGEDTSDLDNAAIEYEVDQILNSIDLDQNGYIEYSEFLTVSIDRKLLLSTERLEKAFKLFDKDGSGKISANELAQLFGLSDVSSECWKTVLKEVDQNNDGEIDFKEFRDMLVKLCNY

Chain of Protein kinase 7 (PK7), Plasmodium falciparum 3D7 (PF3D7_0213400) (Q7YTF7 1-343): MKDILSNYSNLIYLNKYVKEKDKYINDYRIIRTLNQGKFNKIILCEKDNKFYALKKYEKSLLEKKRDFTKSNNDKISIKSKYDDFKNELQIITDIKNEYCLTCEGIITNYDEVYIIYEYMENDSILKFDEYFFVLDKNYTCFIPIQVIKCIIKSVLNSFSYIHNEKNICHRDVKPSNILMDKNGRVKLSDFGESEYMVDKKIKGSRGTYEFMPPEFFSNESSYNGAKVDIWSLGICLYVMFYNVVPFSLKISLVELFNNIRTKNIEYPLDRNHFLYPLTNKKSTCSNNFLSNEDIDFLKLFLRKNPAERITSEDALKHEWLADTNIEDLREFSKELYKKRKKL
Chain of Plasmodium falciparum protein kinase 6 (PK6, PF3D7_1337100) (Q8IDW1 1-305): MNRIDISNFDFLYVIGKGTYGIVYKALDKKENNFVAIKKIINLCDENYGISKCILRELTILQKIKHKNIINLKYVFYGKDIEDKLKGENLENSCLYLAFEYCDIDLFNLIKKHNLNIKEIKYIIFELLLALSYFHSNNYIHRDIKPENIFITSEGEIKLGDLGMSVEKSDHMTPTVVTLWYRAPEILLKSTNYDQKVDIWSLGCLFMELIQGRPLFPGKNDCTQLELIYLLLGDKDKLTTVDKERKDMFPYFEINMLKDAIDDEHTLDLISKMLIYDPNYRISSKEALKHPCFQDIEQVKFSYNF
Chain of L-lactate dehydrogenase (Plasmodium falciparum (isolate CDC / Honduras)) (Q27743 whole entry, looked up): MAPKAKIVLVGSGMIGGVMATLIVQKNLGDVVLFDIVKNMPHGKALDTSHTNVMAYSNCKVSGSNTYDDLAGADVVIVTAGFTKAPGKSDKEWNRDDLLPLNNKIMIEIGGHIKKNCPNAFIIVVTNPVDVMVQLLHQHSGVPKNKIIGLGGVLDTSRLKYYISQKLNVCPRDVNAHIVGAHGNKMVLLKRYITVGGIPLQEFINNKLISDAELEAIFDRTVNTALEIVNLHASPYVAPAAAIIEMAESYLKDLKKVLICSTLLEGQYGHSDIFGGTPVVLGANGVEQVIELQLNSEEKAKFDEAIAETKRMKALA
Chain of Calcium-dependent protein kinase 1 (Plasmodium falciparum (isolate 3D7)) (P62344 whole entry, looked up): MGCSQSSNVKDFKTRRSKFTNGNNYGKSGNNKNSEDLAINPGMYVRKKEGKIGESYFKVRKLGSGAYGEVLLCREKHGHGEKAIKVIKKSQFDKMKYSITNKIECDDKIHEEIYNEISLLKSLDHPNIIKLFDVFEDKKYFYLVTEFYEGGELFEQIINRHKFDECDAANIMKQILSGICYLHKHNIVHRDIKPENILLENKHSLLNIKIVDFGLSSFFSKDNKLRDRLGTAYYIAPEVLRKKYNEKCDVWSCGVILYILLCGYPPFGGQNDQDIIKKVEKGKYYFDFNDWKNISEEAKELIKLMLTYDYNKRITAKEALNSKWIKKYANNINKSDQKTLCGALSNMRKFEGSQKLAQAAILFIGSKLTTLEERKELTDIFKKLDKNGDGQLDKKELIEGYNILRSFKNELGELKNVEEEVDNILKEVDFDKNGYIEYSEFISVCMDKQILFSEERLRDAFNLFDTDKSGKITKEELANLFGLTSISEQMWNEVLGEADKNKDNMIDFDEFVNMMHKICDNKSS

By inhibition is commonly meant the change of the read-out against control, counted positive when it falls. In the case of `COc1ccc(-c2nc(NC(=O)CS(=O)(=O)c3ccccc3)sc2C)cc1`, the growth inhibition is 82% (active) in assay [1] and 99% (active) in assay [4]. Also, the inhibition in assay [2] was 7%; in assay [3], -9%. Further, the outcome in assay [5], in assay [6], in assay [7] and in assay [8] was inactive.
For the molecule `O=C(/C=C/c1ccc(Cl)c(Cl)c1)N1CCC(CCN2CCC(c3nc4ccc(O)cc4[nH]3)CC2)CC1`, the growth inhibition in assay [1] was 60% (active); in assay [4], 100% (active). The inhibition in assay [2] was 42%; in assay [3], 4%. Also, the outcome in assay [5], in assay [6], in assay [7] and in assay [8] was inactive.
On to `Nc1ncnc2cc(-c3cccc(S(N)(=O)=O)c3)sc12`, for which the growth inhibition in assay [1] was 99% (active); in assay [4] it was 98% (active). The inhibition is 13% in assay [2] and 2% in assay [3]. The outcome in assay [5], in assay [6], in assay [7] and in assay [8] was inactive.
For `O=C(Nc1ccc2ccccc2c1)N(CCCn1ccnc1)Cc1csc(-c2ccc(CNCc3ccccc3)cc2)n1`, the growth inhibition in assay [1] was 53% (active); in assay [4], 99% (active). Besides, the figures for the inhibition in assay [2] and in assay [3] were 10% and 0%, respectively. Also, the outcome in assay [5], in assay [6], in assay [7] and in assay [8] was inactive.
For the molecule `COc1ccc2nccc([C@@H](O)CN3CCC(NC(=O)C(=Cc4ccc(Cl)cc4Cl)c4ccc(-c5ccccc5)cc4)CC3)c2c1`, the growth inhibition in assay [1] is 98% (active); in assay [4], 100% (active). In addition, the inhibition in assay [2] was 1%; in assay [3], -2%. Also, the result in assay [5], in assay [6], in assay [7] and in assay [8] was inactive.
As for `Cc1noc(C)c1-c1cccc(CNCc2cccc(-c3ccc(-c4nc5ccccc5[nH]4)cc3)c2)c1`, the growth inhibition is 76% (active) in assay [1] and 100% (active) in assay [4]. The inhibition was 27% in assay [2] and -2% in assay [3]. In addition, the result in assay [5], in assay [6], in assay [7] and in assay [8] was inactive.
Consider `Nc1ccc2[nH]cc(C3CCN(CC4CCC(NC(=O)/C=C/c5ccc(Cl)c(Cl)c5)CC4)CC3)c2n1` (stereo not given), for which the growth inhibition in assay [1] is 93% (active); in assay [4], 100% (active). Also, the inhibition in assay [2] is 18%; in assay [3], 1%. Further, the outcome in assay [5], in assay [6], in assay [7] and in assay [8] was inactive.
`Oc1ccccc1CN1CCCC(COC(c2ccc(F)cc2)c2ccc(F)cc2)C1` (stereo not given): the growth inhibition in assay [1] was 98% (active); in assay [4], 97% (active). For the same molecule, the figures for the inhibition in assay [2] and in assay [3] were 19% and 1%, respectively. Further, the result in assay [5], in assay [6], in assay [7] and in assay [8] was inactive.
Consider `CCc1c(CCNCCCCCCNCCc2ccc3c(c2C)OCO3)ccc2c1OCO2`, for which the growth inhibition is 7% in assay [1] and 101% (active) in assay [4]. Besides, the inhibition in assay [2] is 59% (active); in assay [3], 7%. The result in assay [5], in assay [6], in assay [7] and in assay [8] was inactive.
For `COc1ccc(-c2nonc2NC(=O)c2ccc(C(C)(C)C)cc2)cc1OC`, the growth inhibition was 73% (active) in assay [1] and 99% (active) in assay [4]. Also, the figures for the inhibition in assay [2] and in assay [3] were -3% and -2%, respectively. Further, the result in assay [5], in assay [6], in assay [7] and in assay [8] was inactive.
Consider `Cc1cccc(S(=O)(=O)Nc2cccc(CCN3CCC(N4CCCCC4)CC3)c2)c1`, for which the growth inhibition is 13% in assay [1] and 87% (active) in assay [4]. In addition, the inhibition in assay [2] was 15%; in assay [3], -2%. Also, the result in assay [5], in assay [6], in assay [7] and in assay [8] was inactive.
On to `c1ccc2[nH]c(-c3ccc(-c4ccc(CN5CCN(c6ccncc6)CC5)cc4)s3)nc2c1`, for which the growth inhibition was 100% (active) in assay [1] and 101% (active) in assay [4]. Besides, the inhibition is 25% in assay [2] and -5% in assay [3]. Moreover, the result in assay [5], in assay [6], in assay [7] and in assay [8] was inactive.
Consider `O=C(NCCCCN1CCC(c2ccc3c(c2OCCN2CCCC2=O)CCCC3)CC1)c1ccc(-c2ccc(C(F)(F)F)cc2)cc1`, for which the results for the growth inhibition in assay [1] and in assay [4] were 1% and 88% (active), respectively. Also, the figures for the inhibition in assay [2] and in assay [3] were 56% (active) and 1%, respectively. Further, the result in assay [5], in assay [6], in assay [7] and in assay [8] was inactive.
In the case of `Cc1sc2nc(CSc3ccccc3)nc(N3CCN(CC(=O)N4CCCC4)CC3)c2c1C`, the growth inhibition is 69% (active) in assay [1] and 91% (active) in assay [4]. Besides, the figures for the inhibition in assay [2] and in assay [3] were 19% and 2%, respectively. For the same molecule, the outcome in assay [5], in assay [6], in assay [7] and in assay [8] was inactive.
As to `COc1ccc(CN(C)CC(O)COc2ccc(NC(=O)c3cccc4c(=O)c5cccc(OC)c5[nH]c34)cc2)cc1OC` (stereo not given), the growth inhibition in assay [1] is 65% (active); in assay [4], 93% (active). The inhibition is 72% (active) in assay [2] and -3% in assay [3]. The outcome in assay [5], in assay [6], in assay [7] and in assay [8] was inactive.
Regarding `CC(C)(C)C(=O)Nc1ccc(N2CCN(C(c3ccccc3)c3ccccc3)CC2)c(Cl)c1`, the growth inhibition in assay [1] was 94% (active); in assay [4] it was 92% (active). The inhibition is -13% in assay [2] and 0% in assay [3]. The result in assay [5], in assay [6], in assay [7] and in assay [8] was inactive.
With `CCCN1CCN(c2ccc(NS(=O)(=O)c3ccc(C(=O)Nc4ccc(Cl)cc4)cc3)cc2)CC1`, the figures for the growth inhibition in assay [1] and in assay [4] were 50% (active) and 100% (active), respectively. In addition, the figures for the inhibition in assay [2] and in assay [3] were 4% and -4%, respectively. Besides, the result in assay [5], in assay [6], in assay [7] and in assay [8] was inactive.
As to `CCCN(CC1CC1)c1nc(C)nc2c(-c3ccccc3)cc(C)cc12`, the figures for the growth inhibition in assay [1] and in assay [4] were 78% (active) and 96% (active), respectively. Moreover, the inhibition is 72% (active) in assay [2] and 1% in assay [3]. For the same molecule, the outcome in assay [5], in assay [6], in assay [7] and in assay [8] was inactive.
Take `O=C(Nc1cccc(CN2CCN(Cc3cccc(O)c3)CC2)c1)c1cc2ccccc2s1`: the values for the growth inhibition in assay [1] and in assay [4] were 54% (active) and 86% (active), respectively. Further, the inhibition is 13% in assay [2] and 0% in assay [3]. Further, the outcome in assay [5], in assay [6], in assay [7] and in assay [8] was inactive.
As to `CC(C)CNCc1ccc(-c2cccc(CN(CCCN3CCN(C)CC3)C(=O)/C=C/c3ccccc3)c2)cc1`, the growth inhibition in assay [1] is 93% (active); in assay [4], 95% (active). Moreover, the values for the inhibition in assay [2] and in assay [3] were 43% and 0%, respectively. In addition, the outcome in assay [5], in assay [6], in assay [7] and in assay [8] was inactive.
